# The list is not random: actives were taken first. Their share in the collection is about 3.5%.
# MITF primary = MITF inhibitors, primary screen, biochemical, AlphaScreen, human; Microphthalmia-associated transcription factor (Homo sapiens), O75030; AlphaScreen MITF homodimerization, bead proximity signal; inhibition, % at 2.6 µM; actives 0.91% (n = 650,000); AID 1259374, 2018; in the data active = inhibition above about 50%;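 also: 0% = vehicle wells with protein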
# GPR151 ag = activators of human GPR151, primary screen, cell-based, PathHunter beta-arrestin, luminescence; PathHunter beta-arrestin GPR151 cells; activation, % at 11.2 µM; actives 1% (n = 650,000); AID 1508602, 2020; in the data active = activation above about 4.9%;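 also: 0% = median of compound wells and 100% = cells with positive control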
# TEAD-YAP block = TEAD-YAP interaction inhibition, primary screen, TEAD-YAP interaction inhibitor project, luminescence, HEK-TIYL cells; TEAD-Gal4/YAP UAS-luciferase luminescence; AID 1259422, 2018; actives 1.4% (n = 640,000); inhibition, % at 9.12 µM; in the data active = inhibition above about 32%;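 also: 0% = median of test compound wells and 100% = reference inhibitor wells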
# FBW7 act = FBW7 E3 ligase activators, primary screen, biochemical, AlphaScreen, human. F-box/WD repeat-containing protein 7 (Homo sapiens), Q969H0. AlphaScreen FBW7–phospho-cyclin E peptide binding, activator screen. normalized activity (activation), % at 26.1 µM. actives 0.13% (n = 650,000). AID 1259310, 2017; in the data active = normalized activity above about 1.9%;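 also: purified mutant Fbw7 with reduced substrate affinity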
# Target sequence (Q969H0 whole entry, looked up): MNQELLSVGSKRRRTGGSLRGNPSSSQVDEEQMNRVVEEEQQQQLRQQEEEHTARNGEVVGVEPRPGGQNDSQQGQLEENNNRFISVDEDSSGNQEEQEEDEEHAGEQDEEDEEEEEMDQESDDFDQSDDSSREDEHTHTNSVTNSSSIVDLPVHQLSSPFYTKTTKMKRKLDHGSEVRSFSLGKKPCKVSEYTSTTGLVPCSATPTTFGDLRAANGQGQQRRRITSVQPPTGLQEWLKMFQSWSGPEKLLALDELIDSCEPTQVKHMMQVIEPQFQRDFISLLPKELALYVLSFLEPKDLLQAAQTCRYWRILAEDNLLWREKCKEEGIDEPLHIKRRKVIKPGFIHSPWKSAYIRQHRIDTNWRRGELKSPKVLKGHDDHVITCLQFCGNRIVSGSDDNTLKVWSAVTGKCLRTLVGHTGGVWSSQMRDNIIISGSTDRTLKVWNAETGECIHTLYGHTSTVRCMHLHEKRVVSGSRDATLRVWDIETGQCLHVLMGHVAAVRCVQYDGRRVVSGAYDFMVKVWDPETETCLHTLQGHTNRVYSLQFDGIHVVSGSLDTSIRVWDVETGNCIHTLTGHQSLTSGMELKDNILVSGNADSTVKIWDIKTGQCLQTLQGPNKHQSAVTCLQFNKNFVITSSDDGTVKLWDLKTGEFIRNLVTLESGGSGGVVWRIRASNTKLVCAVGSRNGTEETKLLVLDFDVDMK
# MITF confirm = MITF inhibitors, retest of hits, confirmation, biochemical, AlphaScreen, triplicate. shares compounds with MITF primary. AlphaScreen MITF homodimerization, biotin/His-MITF beads. inhibition, % at 2.6 µM. actives 16% (n = 4,700);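 active = inhibition above a cutoff derived from the DMSO control wells, cut at about 28% in these data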;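 also: 0% = MITF dimer wells with DMSO only; inhibitors lower the bead chemiluminescence by keeping MITF from dimerizing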
# AS interf DR = AlphaScreen optical interference compounds, dose response, counter-screen, biochemical, HTS; shares compounds with MITF primary; AlphaScreen optical interference counterscreen, cell-free; IC50, µM; actives 6% (n = 480); AID 1259373, 2018; call rule not given here
# AlphaScreen intf2 = AlphaScreen optical interference compounds, counter-screen for MITF inhibitor project, biochemical, triplicate | actives 7.6% (n = 4,700) | shares compounds with MITF primary | AID 1259376, 2018 | LysRS AlphaScreen counterscreen, signal interference | inhibition, % at 2.6 µM;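 active = inhibition above a cutoff derived from the DMSO control wells, cut at about 30% in these data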
# * = called active by the depositor; . = not tested or not shown.
SMILES,MITF primary,GPR151 ag,TEAD-YAP block,FBW7 act,MITF confirm,AlphaScreen intf2,others
CC(=O)N1CCC2(CC1)OCc1cc(-c3ccc(F)cc3)ccc1O2,2,2,-10,0,.,.,
COc1cccc(OC)c1C(=O)Nc1ccc2c(c1)OCCO2,4,0,-7,0,.,.,
CC(=O)N1CCN(C(=O)COc2ccc(Br)cc2)CC1,53*,-1,-2,1,10,9,
CC(C)N(C(=O)CSc1ccc(-c2ccc3c(c2)OCCO3)nn1)C(C)C,20,0,2,0,.,.,
CCOC(=O)c1c(C)[nH]c(C(=O)N/N=C\c2ccccc2)c1C,18,-1,18,0,.,.,
CC(=O)c1cccc(-c2nc(Nc3ccc(N4CCOCC4)cc3)c3[nH]cnc3n2)c1,3,1,-2,0,.,.,
COc1cccc(CN2CCN(Cc3ccc(OC)cc3OC)CC2)c1,81*,-2,-1,0,13,15,
CCN1CCN(CC(=O)N(C)c2ccccc2)CC1,67*,1,-2,0,-11,1,
CCCOc1ccccc1C(=O)Nc1nnc(SCC)s1,67*,-2,-4,1,20,12,
COc1ccc(Cl)cc1NC(=O)N1CCC(Cn2cnc3ccccc32)CC1,47,2,-5,0,.,.,
C=CCNCCC1CCC(=O)N1Cc1ccc(C(F)(F)F)cc1F (stereo not drawn),4,0,10,0,.,.,
O=C(CNCc1ccccn1)Nc1ccc([N+](=O)[O-])cc1C(=O)Nc1ccccc1F,75*,-2,-8,-2,18,24,
CC(=O)Nc1ccc(NC(=O)CSc2nc3ccc(C)cc3[nH]2)cc1,5,0,-2,0,.,.,
CCCNc1nc(-c2ccc(OC)cc2)nc2c1ncn2-c1ccccc1,9,0,-3,0,.,.,
CCOc1cccc(NC(=O)/C(C#N)=C\c2ccsc2)c1,1,0,-34,0,.,.,
C=CCN(CC=C)CCOc1ccc(C)cc1OC,25,0,-5,0,.,.,
N#CC1=C(N)n2c(s/c(=C\c3ccco3)c2=O)=C(C#N)C1c1ccco1 (stereo not drawn),56*,0,11,-1,42*,5,AS interf DR=>6.5
N#Cc1c(NC(=O)c2cc(-c3ccc4c(c3)OCO4)on2)sc2c1CCC2,11,-1,2,0,.,.,
CC(C)NC(=O)c1nn2c(c1Br)NC(c1cccs1)CC2C(F)(F)F (stereo not drawn),-2,0,0,0,.,.,
Cc1ccc(-c2cc(C(=O)Nc3nnc(C)s3)c3ccccc3n2)s1,65*,1,7,0,5,11,
O=C(NCc1ccccn1)c1ccc(N2CCCC2=O)cc1,0,0,-34,0,.,.,
Brc1ccc(CN2CCN(c3ncccn3)CC2)cc1,54*,0,5,0,1,3,
COC(=O)c1cc(S(=O)(=O)NCc2ccccc2OC)c[nH]1,75*,1,15,0,4,9,
CC(=O)Oc1ccccc1C(=O)Nc1ccccc1F,-3,-2,-52,0,.,.,
CCN(CC)C(=O)C1CCCN(Cc2sccc2C)C1 (stereo not drawn),51*,1,1,0,17,13,
SMILES,MITF primary,GPR151 ag,TEAD-YAP block,FBW7 act,MITF confirm,AlphaScreen intf2,others
CCOc1ccc(CN2CCN(C(=O)c3ccccc3OC)CC2)cc1,57*,1,31,0,4,16,
Cc1ccc(C)c(NC(=O)CCN2CCc3ccccc3C2)c1,-1,-1,-1,0,.,.,
CC1CCC(N2CCN(Cc3cccc(F)c3)CC2)CC1 (stereo not drawn),54*,0,-7,0,7,14,
CC1CCN(C2CCN(Cc3ccccc3F)CC2)CC1,64*,1,7,0,-2,0,
COc1cccc(CN2CCN(Cc3ccc(C(F)(F)F)cc3)CC2)c1,81*,0,-11,0,7,13,
Nc1nnc(SCC(=O)Nc2nc3ccc([N+](=O)[O-])cc3s2)s1,-14,0,-5,0,.,.,
CN1CCN(C(=O)C2CCCN(S(=O)(=O)c3ccccc3[N+](=O)[O-])C2)CC1 (stereo not drawn),82*,4,2,0,10,15,
CC(=O)Nc1ccc(CNC2CCN(Cc3ccccc3)CC2)cc1,79*,-1,11,0,2,3,
O=[N+]([O-])c1ccccc1CN1CCC(N2CCN(c3ccccc3)CC2)CC1,83*,0,2,0,2,5,
Cc1ccccc1NC(=O)C1CCCN1C(=O)Nc1ccccc1 (stereo not drawn),15,-1,10,0,.,.,
COC1=C/C(=C/c2c(N)n3nc(N4CCCC4)sc3nc2=O)C=CC1=O,8,0,3,0,.,.,
CCOC(=O)c1ccc(NC(=S)NNC(=O)c2ccccn2)cc1,116*,0,6,-1,114*,100*,
CNC(c1cccc([N+](=O)[O-])c1)c1nnnn1-c1cccc(Cl)c1 (stereo not drawn),-7,-2,2,0,.,.,
COc1cc(CN2CCN(C3CCCCC3)CC2)cc(OC)c1O,65*,-1,-8,0,8,29,
CNC(=O)COc1ccc(C(C)=O)cc1,-16,2,-5,0,.,.,
COc1ccc(C2CC(=O)C3=C(C2)NC(C)=C(C(=O)OC2CCCC2)C3c2cccc(Cl)c2)cc1OC (stereo not drawn),-8,2,30,0,.,.,
Cc1cc(-n2cccn2)ccc1CN1CCN(C2CCCCC2)C(CCO)C1 (stereo not drawn),1,2,6,0,.,.,
O=S(=O)(c1ccccc1)N1CCN(Cc2cccc(Cl)c2)CC1,64*,0,2,0,8,19,
O=C(CNCc1ccccc1Cl)Nc1ccc(C(=O)N2CCCCC2)cc1,72*,0,0,0,16,18,
Cc1nnc(SCc2nc3ccccc3[nH]2)n1C,74*,0,5,0,13,16,
CC1(C)COC(c2ccc(F)c([N+](=O)[O-])c2)=N1,-9,1,6,0,.,.,
